Screens from PubChem.
Sampled rows, rich in hits. Any-hit rate of the full collection: about 6.2%.
AHR act – activators of human aryl hydrocarbon receptor; 320,000 compounds, 2.5% hits; activation, % at 5 µM; AID 2796; AHR-responsive luciferase reporter cells, luminescence; P35869; in the data active = activation above about 47%;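 also: 0% = vehicle wells and 100% = reference agonist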
Target sequence (P35869 whole entry, looked up): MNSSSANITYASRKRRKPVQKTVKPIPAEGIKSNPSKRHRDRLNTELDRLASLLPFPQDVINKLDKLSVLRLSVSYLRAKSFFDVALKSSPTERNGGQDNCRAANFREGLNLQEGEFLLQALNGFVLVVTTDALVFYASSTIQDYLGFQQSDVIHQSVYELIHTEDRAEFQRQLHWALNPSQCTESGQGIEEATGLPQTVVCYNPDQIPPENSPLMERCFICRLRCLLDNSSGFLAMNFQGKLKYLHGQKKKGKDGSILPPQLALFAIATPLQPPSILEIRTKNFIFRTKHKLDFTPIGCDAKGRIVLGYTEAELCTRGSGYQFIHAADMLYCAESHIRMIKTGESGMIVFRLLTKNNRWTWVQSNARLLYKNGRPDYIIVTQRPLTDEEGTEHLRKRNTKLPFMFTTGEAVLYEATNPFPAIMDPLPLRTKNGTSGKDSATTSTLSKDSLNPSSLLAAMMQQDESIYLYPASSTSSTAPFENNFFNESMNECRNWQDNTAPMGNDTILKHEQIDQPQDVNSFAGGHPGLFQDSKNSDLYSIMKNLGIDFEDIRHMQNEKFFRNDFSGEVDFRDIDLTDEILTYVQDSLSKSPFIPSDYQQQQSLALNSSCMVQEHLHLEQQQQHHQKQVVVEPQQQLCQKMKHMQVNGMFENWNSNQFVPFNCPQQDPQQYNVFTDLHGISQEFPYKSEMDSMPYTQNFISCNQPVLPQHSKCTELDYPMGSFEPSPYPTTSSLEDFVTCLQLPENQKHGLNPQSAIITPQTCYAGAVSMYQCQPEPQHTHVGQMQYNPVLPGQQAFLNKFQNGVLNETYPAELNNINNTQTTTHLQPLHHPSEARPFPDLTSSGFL
NR3A LBD binder – modulates the human NR3A ligand-binding domain; NR3A LBD differential scanning fluorimetry, Tm shift; 0% = protein alone, 100% = glycine-bound protein; Tm shift relative to glycine control, % at 25 µM; 340,000 compounds, 2.5% hits; AID 1259313;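 active = melting temperature shift of at least 10% of the positive control shift, at one fixed dose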
Cardio protect – modulators protecting cardiomyocytes from myocardial damage; 360,000 compounds, 0.63% hits; protection from H2O2 cell death, % at 20 µM; H9c2 cardiomyocytes, H2O2 injury protection, ATPLite, 2 h;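 active = compounds giving at least 50% protection of heart cells from peroxide-induced death in the single-dose screen, raw or plate-pattern-corrected value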;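 also: 0% = DMSO wells with peroxide and 100% = DMSO wells without peroxide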
SUMO Mot1 rescue – SUMOylation pathway inhibition by Mot1-301 growth rescue | AID 2716 | S. cerevisiae Mot1-301 growth rescue, ATP luminescence, 38.5C; percent above DMSO median, 100 means doubled | 320,000 compounds, 1% hits | growth rescue, % at 18.8 µM;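 active = every valid replicate shows activation above 250% relative to neutral control wells; inactive = the rest, any valid replicate at or below 250%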;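 also: OY570 slx delta 5 strain wells were the positive control but not used for scaling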
NTR1 agonist – NTR1 (human) agonism; 330,000 compounds, 0.17% hits; NTR1-U2OS beta-arrestin-GFP spot imaging, agonist mode; P30989; activation, % at 20 µM; AID 493036;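 active = activation at or above 40% of the spot to cytoplasm intensity ratio, with at least 20 cells analyzed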;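 also: 0% = DMSO without peptide and 100% = 100 nM NTR1 peptide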
AI-2 QS mod – modulates the Vibrio harveyi AI-2 quorum sensing system. 300,000 compounds, 0.4% hits. AID 2094. activity change, % at 7.5 µM. Vibrio harveyi JMH597 AI-2 luminescence/OD600 ratio, 9 h; active compounds read low; strain lacks LuxN and CqsS sensors; 0 = neutral-control median; in the data active = activity change below about -75%, passing the limit was not always enough;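 also: luminescence divided by OD600 gain over 9 h not by final OD600 alone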
* = called active by the depositor; nt = no result shown; + = active, no number.

SMILES	AHR act	NR3A LBD binder	Cardio protect	SUMO Mot1 rescue	NTR1 agonist	AI-2 QS mod
C=CCC[C@H](Cc1ccc(F)cc1)C(=O)OC[C@@H](Cc1c[nH]c2ccccc12)NC(=O)[C@@H](CC=C)CC(=O)NCCO	2	-6	68*	2	10	nt
CCc1ccccc1NC(=O)CN1CCN(CC(=O)NCc2ccc(Cl)cc2)CC1	1	1	2	-3	2	nt
Cc1ccc(C2CC(c3cccs3)=NN2C(=O)CSc2nc3ccccc3o2)cc1 (stereo not drawn)	75*	-1	3	-19	8	9
CCOC(=O)c1sc(Nc2ccccc2Cl)nc1C	-2	3	-11	-3	6	10
N#Cc1nc(-c2ccco2)oc1NCCCn1ccnc1	70*	1	0	14	2	5
O=C(c1cc(-c2cccnc2)nc2ccc(Br)cc12)N1CCN(c2ncccn2)CC1	9	-12	59*	-15	5	39
Clc1ccc(CSc2cc3c(nn2)-c2ccccc2CC3)cc1	47*	-8	-21	-16	0	15
COC(=O)c1cc2c(-c3ccccc3)cc3ccccn3c-2c1C(=O)OC	11	-3	61*	nt	0	13
COc1cccc(C(=O)Nc2ccc3c(c2)n(C)c(=O)n3C)c1	48*	-1	1	194	2	-11
Cc1ccccc1-c1nc(-c2ccc(NC(=O)c3ccc4c(c3)OCO4)cc2)no1	2	34*	-7	356	7	0
CCCS(=O)(=O)Nc1cccc(-c2cn3c(n2)SCC3)c1	3	1	6	2	0	16
Cc1cccc(C)c1NC(=O)C(c1ccccc1)N1CCN(C/C=C/c2ccccc2)CC1 (stereo not drawn)	nt	nt	11	nt	nt	nt
CCCOc1ccc(/C=C/C(=O)NCc2ccccc2)cc1	5	12*	1	-21	4	-23
CC1CCN(C(=O)COC(=O)C2CCN(S(=O)(=O)c3ccc4c(c3)OCCO4)CC2)CC1	1	0	-6	15	0	19
CC(O)CNc1nc2ccccc2n1-c1ncnc2sc3c(c12)CCC3 (stereo not drawn)	59*	-6	-22	187	0	2
Cc1cc(SCC(=O)c2ccc(O)c(O)c2)n2nc(C)c(-c3ccccc3)c2n1	0	23*	71*	-5	8	31
Cc1ccc(C(=O)Nc2nc(-c3ccccn3)cs2)s1	10	8	59*	28	2	nt
COc1ccc(/C=N/NC(=O)c2cc3c(ccc4ccccc43)o2)c(OC)c1	nt	7	26	nt	4	9
COc1ccc(NC(=O)CN(C)C(=O)c2c(-c3c(F)cccc3Cl)noc2C)cc1	1	-2	-1	688*	0	1
CCn1nc(NC(=O)C2CCCO2)c2cc3cc(C)ccc3nc21 (stereo not drawn)	67*	-2	1	-6	1	12
N/C(=N\OC(=O)/C=C/c1ccccc1)c1cccnc1	26	20*	-13	-11	-1	-48
Oc1c(C(c2ccccc2)N2CCCCC2)sc2ncnn12 (stereo not drawn)	0	1	-3	462*	-3	10
COc1ccc(Nc2cccccc2=O)cc1	-3	-2	4	13	-2	18
ClCc1csc(N/N=C/c2cccs2)n1	14	nt	nt	-14	1	4
CC(C)(C)c1ccc(CC(=O)N2CCC2(C)C(=O)O)cc1 (stereo not drawn)	nt	nt	0	nt	nt	nt
SMILES	AHR act	NR3A LBD binder	Cardio protect	SUMO Mot1 rescue	NTR1 agonist	AI-2 QS mod
Cc1cc(C)nc(NC(=O)c2ccc(C)c(C)c2)n1	13	1	6	10	0	11
CC1Cc2ccccc2N1C(=O)CSc1nnc2c(n1)[nH]c1ccc(F)cc12 (stereo not drawn)	18	22*	-1	-27	4	23
O=C(CN1C(=O)NC2(CCCC2)C1=O)NCc1ccc(Cl)cc1	-1	0	5	-7	-1	nt
COc1ccccc1C1=Nn2c(nnc2C2CCCCC2)SC1	7	-4	-6	354*	0	nt
Cc1cccc(S(=O)(=O)N/N=c2\sc3ccccc3n2C)c1	66*	-2	3	4	0	11
COc1cccc(CN2CC(C(=O)N(C)Cc3ccnc4ccccc34)CCC2=O)c1 (stereo not drawn)	0	2	-2	-4	0	0
Cc1ccc(NC(=O)c2cc(Cl)nc3ccccc23)cc1	32	-1	-3	4	-7	14
CC1(C)CC(=O)c2cc(C(=O)O)c(=O)n(-c3ccccc3)c2C1	7	0	6	-8	0	25
O=C(NCc1ccccn1)Nc1cc(Cl)cc(Cl)c1	15	-5	-7	-15	1	-51
O=C(Cc1ccc(NC(=O)C2CCCN(C(=O)C3CC3)C2)cc1)Nc1cccc(C(=O)N2CCCCC2)c1 (stereo not drawn)	nt	0	-2	nt	nt	nt
Cc1cccc(-n2ncc3c2CCCC3NC(=O)CCCN2CCCCC2=O)c1C (stereo not drawn)	-1	3	-1	-7	1	40
Cc1[nH]n(-c2ccccc2)c(=O)c1/C=N/Nc1nncc(-c2ccccc2)n1	53*	-23	-18	8	2	-64
Cc1ccc(NC(=O)CSc2ccc3nnc(-c4cccnc4)n3n2)cc1	63*	0	8	-15	0	15
Cc1ccc(N=C2NC(=O)/C(=C/c3cccnc3)S2)c(C)c1	13	0	-4	22	2	-6
NS(=O)(=O)c1ccc(NC(=O)c2cc(-c3cccs3)nc3ccccc23)cc1	10	1	-1	1	0	21
O=C(Nc1ccc([N+](=O)[O-])cc1)C(Cc1ccccc1)N1C(=O)c2cccc3cccc(c23)C1=O (stereo not drawn)	34	11*	-1	-7	2	28
O=C(Nc1ccncc1)Nc1cccc(C(F)(F)F)c1	25	14*	-10	-9	1	15
O=C(/C=C/c1ccccc1[N+](=O)[O-])NCCc1ccc(F)cc1	5	1	0	1	2	11
COc1ccc(C(O)P(=O)(OCC(C)C)c2ccc(N(C)C)cc2)c(OC)c1 (stereo not drawn)	-1	0	8	7	1	-5
O=C(Nc1cccc(C(F)(F)F)c1)N1CCC(c2nc(-c3ccc(F)cc3)no2)CC1	2	21*	-10	5	16	37
CCOc1ccc(CCN2C(=S)N([C@@H](Cc3ccc(O)cc3)CN3CCC[C@@H]3CN3C(=S)NC[C@@H]3CC(C)C)C[C@@H]2Cc2ccc(O)cc2)cc1	nt	nt	-3	nt	nt	nt
NC(=S)NN=C1c2ccccc2-c2ccccc21	7	-3	-5	-16	4	2
